# Experimental data published in PubChem BioAssay (NCATS).
# “And” between values parts separate entries of the source, which are not always exact repeats. Equal values may be shown once. Inconclusive results are not listed. Values without a mark were called inactive. The source made the active and inactive calls. Calls follow the shape of the dose curve; as a rule, active = well fitted inhibition curve with a large enough effect; inconclusive = small, poorly fitted or top-dose-only effect; inactive = flat fitted curve, though single readings scatter.
# Tested on: KB-3-1
# Assay: Cytotoxic Profiling of Annotated Libraries Using Quantitative High-Throughput Screening (AID 1296008); also: nearly all actives have a fitted effect of over 60% in size
# Settings: Five cell lines viability, CellTiter-Glo ATP luminescence, 48-72 h; max response: active compounds read low
# Procedure, shortened: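 Cells exposed to compounds for 48 or 72 hr at 37 degrees Celsius. Viability read as ATP-coupled luminescence with CellTiter-Glo after 10 min at room temperature.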
# % is scaled to controls: 0 for no effect and ±100 for the full control effect; potency is read from the fitted curve at half-maximal effect.
Structure (SMILES),max response,Potency
CO/N=C(\C(=O)N[C@@H]1C(=O)N2C(C(=O)[O-])=C(C[n+]3ccc(N)n3CCO)CS[C@H]12)c1csc(N)n1,5.24%,
CC(C)CCCC(C)NC(C)C (centres undefined),0.846%,
CC1CCC(NC(=O)N(CCCl)N=O)CC1 (centres undefined),8.06%,
CC(C)(COP(=O)(O)OP(=O)(O)OC[C@H]1O[C@@H](n2cnc3c(N)ncnc32)[C@H](O)[C@@H]1OP(=O)(O)O)C(O)C(=O)NCCC(=O)NCCS (some centres undefined),7.71%,
CO[C@H]1C[C@H](O[C@@H]2/C(C)=C/C[C@@H]3C[C@@H](C[C@]4(CC[C@H](C)[C@@H](C5CCCCC5)O4)O3)OC(=O)[C@@H]3C=C(C)/C(=N/O)[C@H]4OC/C(=C\C=C\[C@@H]2C)[C@]43O)O[C@@H](C)[C@@H]1O,-1.21%,
CCCc1nc(C(C)(C)O)c(C(=O)OCc2oc(=O)oc2C)n1Cc1ccc(-c2ccccc2-c2nn[nH]n2)cc1,-0.562%,
C[C@@H]1NC(=O)[C@@H](N)CNC(=O)[C@H](C2CCNC(N)=N2)NC(=O)/C(=C/NC(N)=O)NC(=O)[C@H](CNC(=O)C[C@@H](N)CCCN)NC1=O (some centres undefined),-2.35% and -9.97%,
C[C@H](CCCC(C)(C)O)[C@H]1CC[C@H]2[C@@H]3CC=C4C[C@@H](O)CC[C@]4(C)[C@H]3CC[C@]12C,2.18%,
Cc1cc(-c2ccc(N=Nc3ccc4c(S(=O)(=O)O)cc(S(=O)(=O)O)c(N)c4c3O)c(C)c2)ccc1N=Nc1ccc2c(S(=O)(=O)O)cc(S(=O)(=O)O)c(N)c2c1O,,8.2 µM (active)
